# Only some compounds are listed: those with a hit (about 1.6% of all), similar ones and a draw of the others.
# KCNQ2 block = blocks the rat KCNQ2 potassium channel | O88943 | CHO-K1 KCNQ2, FluxOR thallium flux, 20 min; hits give low values | B-score at 10 µM | 310,000 compounds, 1.1% hits | AID 2156;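 active = fluorescence ratio B-score at most minus 3 library SDs, with starting brightness B-score within 2 library SDs, cut at about -5.5 in these data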
# KCNQ2 enhance = potentiators of rat KCNQ2 potassium channel | O88943 | CHO-K1 KCNQ2, FluxOR thallium flux fluorescence; hits give high values | AID 2239 | B-score at 10 µM | 310,000 compounds, 0.54% hits;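 active = fluorescence ratio B-score at least 3 SD of library B-scores, with initial fluorescence B-score within 3 of them, cut at about 5.3 in these data; same plate scores as AID 2156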;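 also: B-score of peak minus minimum over baseline fluorescence ratio after K+ and Tl+ stimulus; positive B-score means potentiation of KCNQ2 with more thallium influx and brighter signal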
# KCNQ2 block conf = confirmation of rat KCNQ2 potassium channel inhibitors | shares compounds with KCNQ2 block | KCNQ2-expressing cells, thallium flux, inhibition; hits give low values | activity change, negative = inhibition, % at 10 µM | 1,000 compounds, 57% hits;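 also: 0% = vehicle wells and values are ratio percent relative to vehicle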
# KCNQ1 spec = selectivity of KCNQ2 inhibitors against human KCNQ1 | activity change, negative = inhibition, % at 10 µM | KCNQ1-expressing cells, FluxOR thallium flux fluorescence; hits give low values | 1,000 compounds, 15% hits | shares compounds with KCNQ2 block;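 active = activity change at least 3 SD of negative controls below their mean in both duplicate wells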;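 also: CHO cells stably transfected with KCNQ1 and depolarized by potassium stimulus; peak minus minimum fluorescence over baseline after thallium addition; 0% = vehicle negative control and -100% = blank without thallium stimulus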
# CHO parental ctr = KCNQ2 inhibitor counter-screen hit in parental CHO cells. shares compounds with KCNQ2 block. thallium flux counter-screen; hits give low values. activity change, % at 10 µM. 1,000 compounds, 14% hits;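 also: 0% = vehicle negative controls with stimulus buffer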
# KCNQ2 inh confirm = confirmation of rat KCNQ2 potassium channel inhibitors. 550 compounds, 49% hits. shares compounds with KCNQ2 block. calls only at 10 µM. KCNQ2-expressing cells, automated patch clamp current
# Kir21 conf inh = confirmation of mouse Kir2.1 potassium channel inhibitors; shares compounds with KCNQ2 enhance; Kir2.1-expressing cells, FluxOR thallium flux fluorescence; hits give low values; Tl flux remaining, % of negative control (hits give low values), % at 10 µM; 2,300 compounds, 41% hits;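 active = Primary-screen hit whose thallium flux fell at least 3 control SD below untreated wells in both duplicates, with normal baseline fluorescence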;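 also: 0% = blank wells without stimulus and 100% = stimulated no-compound controls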
# Target sequence (P35561 whole entry, looked up): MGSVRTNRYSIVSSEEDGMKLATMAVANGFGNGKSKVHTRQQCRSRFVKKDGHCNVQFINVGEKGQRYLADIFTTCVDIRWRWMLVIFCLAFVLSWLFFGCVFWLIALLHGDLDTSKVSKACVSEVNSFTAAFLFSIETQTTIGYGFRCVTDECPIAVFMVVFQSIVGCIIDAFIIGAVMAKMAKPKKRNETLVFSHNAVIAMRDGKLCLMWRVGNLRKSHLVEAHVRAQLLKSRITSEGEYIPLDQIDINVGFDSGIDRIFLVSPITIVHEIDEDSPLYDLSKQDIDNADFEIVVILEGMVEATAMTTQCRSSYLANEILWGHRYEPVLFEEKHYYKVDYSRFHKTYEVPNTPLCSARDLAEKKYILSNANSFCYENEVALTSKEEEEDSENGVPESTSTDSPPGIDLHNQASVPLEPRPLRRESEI
# HEK293 ctr = counter-screen for Kir2.1 inhibitors: effect in parental HEK293 cells; FluxOR thallium flux fluorescence; 0% = unstimulated blank wells; FluxOR signal as % of negative control (100 = no effect), % at 10 µM; 2,300 compounds, 19% hits; shares compounds with KCNQ2 enhance;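 active = dye signal at least 3 control SD above or below untreated wells in both duplicates, raw fluorescence within 3, either direction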;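 also: percent is based on the flux ratio of peak minus minimum fluorescence over baseline F0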
# The depositor's hits bear a star; i = inactive; / = no result given; + = active, no number. Unless noted, no rule for the calls is given here.
SMILES,KCNQ2 block,KCNQ2 enhance,others
NC(N)=N/N=C/c1ccc(N(c2ccccc2)c2ccccc2)cc1,i,2.4,Kir21 conf inh=i;HEK293 ctr=i
N=Cc1c(O)n(-c2ccccc2)c(=O)n(-c2ccccc2)c1=O,i,0.07,
O=C(Nc1ccc(F)cc1)c1c(O)c2c(n(Cc3ccccc3)c1=O)CCCC2,i,/,
Oc1ccc(-[n+]2c(-c3ccccc3)cc(-c3ccccc3)cc2-c2ccccc2)cc1,-6.93*,-6.93,KCNQ2 block conf=-27.0%*;KCNQ1 spec=i;CHO parental ctr=i;Kir21 conf inh=44.5%*;HEK293 ctr=73.5%*
c1ccc(CNc2c3c(nc4ccccc24)CCC3)cc1,i,0.24,Kir21 conf inh=i;HEK293 ctr=i
CCC(C#N)(CC)P(=S)(c1ccccc1)c1ccccc1,-8.64*,-8.64,KCNQ2 block conf=i;KCNQ1 spec=i;CHO parental ctr=i
CN1CC=C(/C=C/c2ccc(-c3ccccc3)cc2)CC1,i,/,
N=c1sccn1Cc1ccc(Cl)cc1Cl,i,1.67,
COc1ccc(-n2c(/C=C/c3ccc4c(c3)OCO4)nc3ccccc3c2=O)cc1,i,/,
CC1CCC(C(C)C)C(OC(=O)Cn2c(COc3ccccc3)[n+](C)c3ccccc32)C1 (stereo not drawn),-9.99*,-9.99,KCNQ2 block conf=-55.0%*;KCNQ1 spec=-52.5%*;CHO parental ctr=-50.5%*;KCNQ2 inh confirm=i;Kir21 conf inh=18.0%*;HEK293 ctr=i
O=P(Nc1ccccc1)(Nc1ccccc1)Oc1ccc(Cl)cc1,-9.69*,-9.69,KCNQ2 block conf=i;KCNQ1 spec=i;CHO parental ctr=i
[O-]c1ccccc1-[n+]1c(-c2ccccc2)cc(-c2ccccc2)cc1-c1ccccc1,i,/,Kir21 conf inh=25.0%*;HEK293 ctr=i
Cc1ccccc1-[n+]1c(-c2ccccc2)cc(-c2ccccc2)cc1-c1ccccc1,-8.31*,-8.31,Kir21 conf inh=16.0%*;HEK293 ctr=57.0%*
O=P(O)(Oc1ccccc1)OC(c1ccccc1)C(F)(F)F (stereo not drawn),i,0.26,
O=P(Nc1ccccc1)(Oc1ccccc1)Oc1ccccc1,i,0.72,
Cc1ccc(C[n+]2c(-c3ccc(C)cc3)cc(-c3ccc(C)cc3)cc2-c2ccc(C)cc2)cc1,i,/,Kir21 conf inh=11.5%*;HEK293 ctr=i
CCOC(=O)C1(c2ccccc2)CCN(CC(=O)Nc2ccc(C)cc2)CC1,i,/,
CC(C)c1oc(=O)cc2c1[C@@H](O)[C@H]1OC(=O)[C@@]3(C)C[C@@H](O)[C@@H](O)[C@@]2(C)C13 (stereo partly drawn),i,1.8,
CCCCCCCSc1cc(OC)c(CCNC)cc1OC,-7.43*,-7.43,KCNQ2 block conf=-31.0%*;KCNQ1 spec=i;CHO parental ctr=i;KCNQ2 inh confirm=i;Kir21 conf inh=19.5%*;HEK293 ctr=i
O=P(NCc1ccccc1)(Oc1ccccc1)Oc1ccccc1,-6.87*,-6.87,KCNQ2 block conf=i;KCNQ1 spec=i;CHO parental ctr=i
COC(=O)C1=C(c2cc3ccccc3s2)C[C@@H]2CC[C@H]1N2C(=O)NCc1ccc(F)cc1,i,/,
NC(N)=N/N=C/c1cn(-c2ccccc2)nc1-c1cccs1,-11.3*,-11.3,KCNQ2 block conf=i;KCNQ1 spec=i;CHO parental ctr=i
CC1CCN(C(=O)CCl)CC1,i,/,
c1ccc(C2NCCc3[nH]cnc32)cc1 (stereo not drawn),i,0.36,
CN1CC(C(=O)c2ccc([N+](=O)[O-])cc2)C(c2ccc(Cl)cc2)C1 (stereo not drawn),i,/,
SMILES,KCNQ2 block,KCNQ2 enhance,others
COc1ccc(OC)c(N=Cc2c(O)[nH]c(=O)[nH]c2=O)c1,i,0.37,
Cc1oc(-c2ccc(F)cc2F)nc1CN1C[C@@H]2C[C@@H](C1)c1cccc(=O)n1C2,i,/,
O=C1/C(=C\c2ccc(Cl)c(Cl)c2)N2CCC1CC2,i,/,
CP(=O)(Nc1ccccc1)C(Cl)(Cl)Cl (stereo not drawn),i,0.56,
CC1(C)C[C@H]2C=C(C=O)[C@]3(C=O)C[C@]3(C)[C@H]2C1,-6.02*,-6.02,Kir21 conf inh=42.5%*;HEK293 ctr=71.0%*
CCOP(=O)(OCC)C(NC(=O)c1cccc(C)c1)C(Cl)(Cl)Cl (stereo not drawn),i,0.7,
O=[N+]([O-])/C=C1/NCCN1Cc1ccc(Cl)nc1,i,0.02,
CCCCCSc1cc(OC)c(CCN)cc1OC,i,/,Kir21 conf inh=46.5%*;HEK293 ctr=i
COC(=O)C1=C(c2ccc(S(C)(=O)=O)cc2)C[C@@H]2CC[C@H]1N2C(=O)NCc1ccc(C(F)(F)F)cc1,i,0.19,
CCc1c(-c2ccccc2)nc2ccccc2c1C(=O)N1CCC2(CC1)OCCO2,i,/,
O=C1NC(=O)N(c2ccc(Cl)cc2)C(=O)/C1=C/c1coc2ccc(O)cc2c1=O,i,/,
NC(=O)Cn1cc(C(=O)c2ccccc2)c2ccccc21,i,0.79,
O=C(Cn1ncc2c3ccccc3n(Cc3ccc(F)cc3)c2c1=O)N1CCC2(CC1)OCCO2,i,19.4*,
COc1cccc(-n2c(/C=C/c3ccc(O)c(O)c3)nc3ccccc3c2=O)c1,-6.91*,-6.91,KCNQ2 block conf=-28.0%*;KCNQ1 spec=i;CHO parental ctr=i;KCNQ2 inh confirm=i
O=P(NS(=O)(=O)c1ccccc1)(Oc1ccccc1)Oc1ccccc1,i,0.11,
CCOC(=O)c1c(NC(NC(=O)CF)C(Cl)(Cl)Cl)sc2c1CCCC2 (stereo not drawn),-8.37*,-8.37,KCNQ2 block conf=-29.0%*;KCNQ1 spec=i;CHO parental ctr=i;KCNQ2 inh confirm=i
N[C@@H]1CCCC[C@H]1N.O=C(O)C(=O)O.[Pt],i,/,
Brc1ccc(-[n+]2c(-c3ccccc3)cc(-c3ccccc3)cc2-c2ccccc2)cc1,-8.41*,-8.41,Kir21 conf inh=34.0%*;HEK293 ctr=i
COc1cc(/C=C/[N+](=O)[O-])ccc1O,-7.11*,-7.11,KCNQ2 block conf=-32.5%*;KCNQ1 spec=-30.5%*;CHO parental ctr=-23.5%*;KCNQ2 inh confirm=i
c1ccc2c(CN3CCCCC3)c[nH]c2c1,i,/,
CN1CCC(O)(c2cccs2)C(C(=O)c2cccs2)C1 (stereo not drawn),i,/,
Cc1ccc(C(=O)N[C@@H](C)CN2C3=NC[C@H](Cc4ccccc4)N3C[C@H]2Cc2ccc(O)cc2)cc1Br,i,/,
Oc1cc(Cl)ccc1Oc1ccc(Cl)cc1Cl,i,/,
CCN1C(=O)/C(=C/c2ccc(N(CC)CC)cc2OC)C(=O)NC1=S,i,/,
FC(F)(F)c1ccccc1CNCCc1c[nH]c2ccccc12,i,0.97,
SMILES,KCNQ2 block,KCNQ2 enhance,others
O=C(/C=C/c1c[nH]c2ccccc12)c1c(O)n(CCc2ccccc2)c(=O)[nH]c1=O,i,/,
CCCOC(=O)c1ccc(-[n+]2c(-c3ccccc3)cc(-c3ccccc3)cc2-c2ccccc2)cc1,-6.93*,-6.93,Kir21 conf inh=36.5%*;HEK293 ctr=i
O=C(c1ccc(N2CC3CC(C2)c2cccc(=O)n2C3)c([N+](=O)[O-])c1)N1CCCC1 (stereo not drawn),i,0.65,
OC[C@@H](O)CCl,i,1.18,
COc1cccc(OP(=O)(Nc2ccccc2)Oc2cccc(OC)c2)c1,-7.07*,-7.07,
CN1CCN(c2ccc(N)cc2Cl)CC1,i,0.28,

# Source: PubChem BioAssay
